Measured values published in PubChem BioAssay (NCATS).
Inconclusive results are not listed. Active and inactive are the calls of the source. Calls follow the shape of the dose curve; as a rule, active = well fitted inhibition curve with a large enough effect; inconclusive = small, poorly fitted or top-dose-only effect; inactive = flat fitted curve, though single readings scatter.

Columns and labels:
Assay in all cases: qHTS profiling for inhibitors of Plasmodium falciparum proliferation (AID 504749); also: nearly all actives have a fitted effect of over 60% in size
Conditions in all cases: P. falciparum in erythrocytes, SYBR Green DNA, 72 h; series mostly up to 28.7 µM
CP192 = test system: CP192
Outline: (§1)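 Readout was DNA-dye fluorescence from lysed cultures, ex 485/em 535 nm. Parasitized red cells had grown 72 h with compound; data scaled between 0.29 uM artemisinin and DMSO wells and corrected using vehicle-only plates.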

CP194 = test system: CP194
Outline: as §1

CP201 = test system: CP201
Outline: as §1

CP203 = test system: CP203
Outline: as §1

CP211 = test system: CP211
Outline: as §1

CP215 = test system: CP215
Outline: as §1

CP217 = test system: CP217
Outline: as §1

CP237 = test system: CP237
Outline: as §1

CP238 = test system: CP238
Outline: as §1

CP247 = test system: CP247
Outline: as §1

CP250 = test system: CP250
Outline: as §1

CP252 = test system: CP252
Outline: as §1

CP256 = test system: CP256
Outline: as §1

CP260 = test system: CP260
Outline: as §1

CP262 = test system: CP262
Outline: as §1

CP265 = test system: CP265
Outline: as §1

CP266 = test system: CP266
Outline: as §1

CP268 = test system: CP268
Outline: as §1

CP269 = test system: CP269
Outline: as §1

CP286 = test system: CP286
Outline: as §1

Measured: Potency
Potency is read from the fitted curve at half-maximal effect.

O=C(CCNNC(=O)c1ccncc1)NCc1ccccc1
inactive: all assays above

Nc1c2c(nc3ccccc13)CCCC2O (stereo not given)
inactive: all assays above

c1cnc(N2CCN(Cc3ccc4c(c3)OCO4)CC2)nc1
inactive: all assays above

COC(=O)C1=C(C)NC(C)=C(C(=O)OC(C)(C)CN(C)CCC(c2ccccc2)c2ccccc2)C1c1cccc([N+](=O)[O-])c1 (stereo not given)
active: CP192 9.53 µM | CP194 3.79 µM | CP201 6.01 µM | CP203 4.26 µM | CP211 4.78 µM | CP215 4.78 µM | CP217 3.16 µM | CP237 2.51 µM | CP238 3.98 µM | CP247 3.16 µM | CP250 3.55 µM | CP252 3.55 µM | CP256 2.82 µM | CP260 2.24 µM | CP262 4.26 µM | CP265 3.55 µM | CP266 6.75 µM | CP268 7.57 µM | CP269 4.26 µM | CP286 2.51 µM

CCCCCN(CCCCC)C(=O)C(CCC(=O)O)NC(=O)c1ccc(Cl)c(Cl)c1 (stereo not given)
inactive: all assays above

NS(=O)(=O)c1cc2c(cc1Cl)NC(C1CC3C=CC1C3)NS2(=O)=O (stereo not given)
inactive: all assays above

COc1ccc([C@@H]2Sc3ccccc3N(CCN(C)C)C(=O)[C@@H]2OC(C)=O)cc1
inactive: all assays above

Cc1cc(C)c(/C=C2\C(=O)Nc3ccccc32)[nH]1
inactive: all assays above

CCCOc1ccccc1-c1nc2n[nH]nc2c(=O)[nH]1
inactive: all assays above

CCN1CCC[C@H]1CNC(=O)c1c(O)c(Cl)cc(Cl)c1OC
inactive: all assays above

NC(=O)c1ncn([C@@H]2O[C@H](CO)[C@@H](O)[C@H]2O)c1O
inactive: all assays above

C[N+](C)(C)CCOC(N)=O
inactive: all assays above

O=c1[nH]c(=O)n([C@H]2C[C@H](O)[C@@H](CO)O2)cc1Br
inactive: all assays above
